# Reference: PubChem BioAssay AID1851 (National Center for Advancing Translational Sciences (NCATS), 2009)
# Values joined by “and” are separate entries in the source; they are usually repeats but may differ in a detail not shown here. Equal entries are not always repeated. Among all 16,000 compounds or so, about 5,100 (32%) were called active. Not shown: some 25% with an inconclusive outcome. Calls follow the shape of the dose curve; as a rule, active = well fitted curve in the direction sought with a large enough effect; inconclusive = small, poorly fitted or top-dose-only effect, or effect the other way; inactive = no such curve, though single readings can be large or run the other way. This is one part of the list.
# Target: Cytochrome P450 3A4 (Homo sapiens) (UniProt P08684)
# Assay: Cytochrome panel assay with activity outcomes
# Conditions: recombinant CYP, pro-luciferin dealkylation, luminescence, p450-cyp3a4; series mostly up to 57.1 µM; activity, negative = inhibition: at the top concentration
# Protocol: The P450 gene superfamily is involved in the metabolism and clearance of xenobiotics. This assay used various human CYP P450 isozymes to measure the dealkylation of various pro-luciferin substrates to luciferin. The luciferin is then measured by luminescence after the addition of a luciferase detection reagent. Pro-luciferin substrate concentration in the assay was equal to its KM for its CYP P450 isozyme. Inhibitors and some substrates limit the production of luciferin, and decrease measured luminescence.
# NCGC Assay Protocol Summary:
# 1, Reagent, 2 uL, Isozyme and Pro-Luciferin
# 2, Library compounds, 23 nl, 40 uM to 0.24 nM dilution series
# 3, Controls, 23 nl, Isozyme specific inhibitor
# 4, Reagent, 2 uL, NADPH regeneration solution
# 5, Incubation time, 60 min, Isozyme specific temperature
# 6, Reagent, 4ul, Detection reagent
# 7, Incubation time, 20 min, Isozyme specific temperature
# 8, Detection, 1 sec, ViewLux luminescent read
# The luciferase-based P450-GloTM Screening Systems were obtained from Promega (Madison, WI) for CYP 1A2 (V9770), CYP 2C9 (V9790), CYP2 C19 (V9880), CYP 2D6 (V9890), and CYP 3A4 Luciferin-PPXE (V9910) and were adapted for 1,536-well microplates and an automated protocol. The control compounds furafylline for 1A2 (F124), sulfaphenazole for CYP 2C9 (S0758), ketoconazole for CYP 2C19 (K1003), quinidine for 2D6 (Q3625), and ketoconazole for 3A4 (K1003) were purchased from Sigma Aldrich (St. Louis, MO). Recombinant P450 enzymes were obtained from baculovirus constructs expressed in insect cells (BD/Gentest).
# Medium-binding white solid Kalypsys plates used. Mixtures kept on ice. 1A2: 10 nM 1A2, 100 uM Luc-ME, 100 mM KPO4; 2C9: 10 nM 2C9, 100 uM Luc-H, 25 mM KPO4; 2C19: 5 nM 2C19, 10 uM Luc-H EGE, 50 mM KPO4; 2D6: 5 nM 2D6, 30 uM Luc-ME EGE, 100 mM KPO4; 3A4: 10 nM, 25 uM Luc-PPXE. All amounts are reflected in their final concentration, working concentration is 2x.
# NADPH regeneration solution: 1.3 mM NADP+, 3.3 mM glucose-6-phosphate, 3.3 mM MgCl2, 0.4 U/mL glucose-6-phosphate dehydrogenase for all isozymes, 200 mM KPO4 for 3A4. Mixture prepared at RT but kept on ice during automated run.
# RT incubation in auxilliary plate hotel for 1A2, 2D6, and 3A4; 37C for 2C9 and 2C19.
# Keywords: P450, CYP1A2, CYP2C19, CYP2C9, CYP2D6, CYP3A4, Luciferase, MLSMR, MLSCN, NIH Roadmap, qHTS, NCGC
# % is scaled to controls: 0 for no effect and ±100 for the full control effect.
# Cytochrome P450 3A4 (Homo sapiens), sequence (P08684 whole entry, looked up): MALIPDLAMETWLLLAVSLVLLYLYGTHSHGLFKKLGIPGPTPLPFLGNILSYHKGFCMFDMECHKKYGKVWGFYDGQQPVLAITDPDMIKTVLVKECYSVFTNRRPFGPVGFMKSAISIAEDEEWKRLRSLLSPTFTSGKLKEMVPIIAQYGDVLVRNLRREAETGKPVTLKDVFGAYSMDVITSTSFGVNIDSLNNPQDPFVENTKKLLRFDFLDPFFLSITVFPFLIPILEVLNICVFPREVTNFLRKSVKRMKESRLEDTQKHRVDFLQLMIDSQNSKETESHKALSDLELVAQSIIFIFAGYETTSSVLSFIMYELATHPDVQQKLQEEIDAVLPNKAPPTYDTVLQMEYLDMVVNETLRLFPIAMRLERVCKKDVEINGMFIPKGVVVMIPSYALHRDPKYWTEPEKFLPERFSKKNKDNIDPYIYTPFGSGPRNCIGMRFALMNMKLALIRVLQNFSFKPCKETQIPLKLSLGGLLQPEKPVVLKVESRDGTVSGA
Structure (SMILES),AC50,"activity, negative = inhibition"
O=C(O)CS(=O)(=O)C(c1ccccc1)c1ccccc1,,2.64% [at 11.4 µM] (inactive)
N[C@@H](CP(=O)(O)O)C(=O)O,,-3.52% [at 11.4 µM] (inactive)
COc1ccc(C(=O)O[C@H]2CC[C@@]3(C)[C@H]4CC[C@H]5[C@]3(C[C@]3(O)[C@H]6CN7C[C@H](C)CC[C@H]7[C@](C)(O)[C@]6(O)[C@H](O)C[C@]53O)O[C@]24O)cc1OC,,-3.45% [at 11.4 µM] (inactive)
CN1C(=O)C(=Cc2ccc(N3CCCCC3)o2)C(=O)N(C)C1=S,,12.5% (inactive)
CC(=O)O/C(=C1/C[C@H]2[C@@H]3CC=C4C[C@@H](OC(C)=O)CC[C@]4(C)[C@@H]3CC[C@]2(C)C1=O)C(F)(F)F,,4.88% [at 11.4 µM] (inactive)
C[C@@H](Cc1cccc(C(F)(F)F)c1)NCCCc1ccccc1,5.01 µM (active),
CCNC[C@H](O)c1cccc(O)c1,,-7.75% [at 25.6 µM] (inactive)
CCOC(=O)N(c1ccccc1)P1(=S)OCCO1,,-25.1% [at 11.4 µM] (inactive)
Cc1o[nH]c(=O)c1C[C@H](N)C(=O)O,,inactive
O=C(O)Cc1cccnc1C(=O)O,,-4.82% (inactive)
O=C(O)CCCc1ccc(N(CCCl)CCCl)cc1,,-11.3% [at 25.6 µM] (inactive)
C[C@]12CC[C@H]3c4ccc(O)cc4CC[C@@H]3[C@H]1CC[C@@H]2OC(=O)CCc1ccccc1,,-2.52% [at 11.4 µM] (inactive)
CC(C)CN1CC2(CCN(C(=O)Oc3ccccc3)CC2)C1,,-5.86% (inactive)
CC[C@H](Oc1ccc(Cl)cc1)C(=O)OC1C[C@H]2CC[C@@H](C1)N2C (stereo partly specified),,-24.5% (inactive)
CN1CC[C@@]2(CCCN(C(=O)Oc3ccccc3)C2)C1,12.6 µM (active),
COc1cccc(-n2c(O)c(C=NCCN3CCOCC3)c(=O)[nH]c2=O)c1,,-18.9% (inactive)
COc1cc(-c2ccc(=O)[nH]n2)ccc1OC(F)F,,-23.6% (inactive)
Cc1ccccc1-c1cncnc1NCCc1cnc[nH]1,0.631 µM (active),
C[N+]1(C)[C@@H]2CC(OC(=O)[C@@H](CO)c3ccccc3)C[C@@H]1[C@H]1O[C@H]12 (stereo partly specified),,2.59% [at 11.4 µM] (inactive)
Cc1ccc2c(c1)N(CCC(=O)N1CCC3(CC1)OCCO3)C(=O)C(C)O2 (stereo unspecified),2 µM (active),
OC(c1ccccc1)(c1ccccc1)C1CCNCC1,,-16.4% [at 25.6 µM] (inactive)
NC(=NCc1ccc(Cl)cc1)SCCCc1cnc[nH]1,1.58 µM (active),
NCCc1c[nH]c2ccc(O)cc12,,-20.5% [at 25.6 µM] (inactive)

Structure (SMILES),AC50,"activity, negative = inhibition"
O=C(O)C(C(=O)O)P(=S)(S)c1ccccc1 (stereo unspecified),,8.13% [at 11.4 µM] (inactive)
CNCCc1cnc[nH]1,,-27.6% (inactive)
Cc1ccc2cc3cc(C(=O)N4CCC5(CC4)OCCO5)oc3nc2c1,,-25.1% (inactive)
O=C(O)[C@@H]1C[C@H]1[C@@H](NP(=O)(c1ccccc1)c1ccccc1)c1ccccc1,,-0.397% (inactive)
COc1ccc2c(c1O)-c1c(OC)c(OC)cc3c1[C@H](C2)N(C)CC3,,-1.12% [at 25.6 µM] (inactive)
O=C(Nc1ccc(C(F)(F)F)cc1)c1cccn(Cc2ccc3c(c2)OC(F)(F)O3)c1=O,,-21.3% (inactive)
Cn1c[n+](C)cc1C(O)c1ccccc1 (stereo unspecified),,1.92% [at 2.29 µM] (inactive)
O=[As](O)(O)c1ccc(N=Nc2ccc(O)cc2)cc1,,-4.07% [at 11.4 µM] (inactive)
Nc1nc(N)c2nc(CNc3ccc(C(=O)N[C@H](CCC(=O)O)C(=O)O)cc3)cnc2n1,,4.59% (inactive)
C[C@]12CC[C@H]3c4ccc(O)cc4CC[C@@H]3[C@H]1CC[C@@H]2OP(=O)(O)O,,0.528% [at 11.4 µM] (inactive)
C[N+]1(C)CCO[C@](O)(c2ccc(-c3ccc([C@]4(O)C[N+](C)(C)CCO4)cc3)cc2)C1,,0.891% [at 25.6 µM] (inactive)
C[C@@H]1O[C@H](C[N+](C)(C)C)CS1,,-2.37% (inactive)
Clc1cc(I)cc(Cl)c1NC1=NCCN1,,-27.3% (inactive)
CN1CCc2cc3c(cc2[C@@H]1[C@@H]1OC(=O)c2c1ccc1c2OCO1)OCO3,0.794 µM (active),
CN1[C@@H]2CC[C@H]1CC(OC(=O)c1cc(Cl)cc(Cl)c1)C2 (stereo partly specified),,-16.8% (inactive)
N[C@@H](CSC1c2ccccc2-c2ccccc21)C(=O)O,,-17.3% [at 11.4 µM] (inactive)
COC1=C(C)C(=O)c2c(c(COC(N)=O)c3n2C[C@@H]2[C@@H]3N2C)C1=O (stereo partly specified),,-20.6% [at 11.4 µM] (inactive)
NCC[C@H](O)C(=O)N[C@H]1C[C@@H](N)[C@@H](O[C@H]2O[C@@H](CN)[C@@H](O)[C@@H](O)[C@@H]2N)[C@@H](O[C@H]2O[C@@H](CO)[C@@H](O)[C@@H]2O)[C@@H]1O,,-10.2% [at 25.6 µM] (inactive)
O=C(O)C[O][Sb][O]CC(=O)O,,-1.8% [at 11.4 µM] (inactive)
c1ccc(CCN2CCOCC2)nc1,,-6.24% [at 11.4 µM] (inactive)
O=C(Oc1ccccc1)N1CCC2(CCCN(C(c3ccccc3)c3ccccc3)C2)CC1,,4.99% (inactive)
c1ccc(CN2CCN(Cc3ccc4c(c3)OCCO4)CC2)cc1,,-16.2% [at 11.4 µM] (inactive)
O=c1[nH]cnc2[nH]cc(CN3CCCCC3)c12,,-10.7% [at 11.4 µM] (inactive)

Structure (SMILES),AC50,"activity, negative = inhibition"
C(=NC12CN3CN(CN(C3)C1)C2)c1cccs1,,6.71% (inactive)
O=C1C=CC(=O)c2c1ccc1c2ccc2ccccc21,,-24.8% [at 25.6 µM] (inactive)
COc1ccc(OCC(=O)Nc2ccc(Cl)cc2C(=O)c2ccccc2)cc1,2.24 µM (active),
Cn1cnc(CCN)c1,,inactive
c1ccc(CCN2CCCCCC2)nc1,,-14.2% [at 11.4 µM] (inactive)
C[C@@H]1O[C@@H](O[C@H]2C[C@@H](O)[C@]3(CO)[C@@H]4[C@@H](O)C[C@]5(C)[C@H](C6=CC(=O)OC6)CC[C@@]5(O)[C@H]4CC[C@@]3(O)C2)[C@H](O)[C@H](O)[C@@H]1O,,-3.37% (inactive)
CC1(C)CCC(C)(C)c2c1ccc(O)c2Cc1c(O)ccc2c1C(C)(C)CCC2(C)C,,-26.4% [at 11.4 µM] (inactive)
Clc1ccc(C(c2ccc(Cl)cc2)n2cc[n+](C[C@@H](OCc3ccc(Cl)cc3Cl)c3ccc(Cl)cc3Cl)c2)cc1,15.8 µM (active),
CC1=C2C(=O)[C@@H]3[C@@H](CC=C4C[C@@H](O)CC[C@@]43C)[C@H]2CC[C@@]12O[C@H]1C[C@H](C)CN[C@H]1[C@@H]2C,,7.7% [at 11.4 µM] (inactive)
CC(C)=C[C@H]1[C@@H](C(=O)OCc2cc3c(cc2Cl)OCO3)C1(C)C,0.316 µM (active),
CC[N+](CC)(CCCNC1=CC(=O)C(NCCC[N+](CC)(CC)Cc2ccccc2)=CC1=O)Cc1ccccc1,,-14% (inactive)
O=C(CNS(=O)(=O)c1cccs1)N1CCC2(CC1)OCCO2,,inactive
NC[C@H](CP(=O)(O)O)c1ccc(Cl)cc1,,-3.38% (inactive)
N#C/C(=C\c1ccc(O)c(O)c1)C(N)=S,12.6 µM (active) and 15.8 µM (active),
N#CC(C#N)=Cc1cc(O)c(O)c(O)c1,10 µM (active),
CC(C)CCC[C@@H](C)[C@@H]1CC[C@@H]2[C@H]3CC[C@H]4C[C@@H](N)CC[C@@]4(C)[C@@H]3CC[C@]21C,,0.227% [at 11.4 µM] (inactive)
CC(C)CN1CCCC2(CCN(C(=O)c3ccncc3)CC2)C1,12.6 µM (active),
COc1ccc2[nH]cc(CCN)c2c1,,-6.61% (inactive)
COc1ccc2[nH]cc(CCN(C)C)c2c1,,-11.1% (inactive)
NS(=O)(=O)C[C-]1C=C[CH]([Sb-]([Cl])([Cl])([Cl])([Cl])[Cl])C=C1.c1ccncc1 (stereo unspecified),,7.76% [at 11.4 µM] (inactive)
C[C@@H]1O[C@@H](O[C@H]2C[C@@H](O)[C@]3(CO)[C@@H]4[C@@H](O)C[C@]5(C)[C@H]([C@@H]6COC(=O)C6)CC[C@@]5(O)[C@H]4CC[C@@]3(O)C2)[C@H](O)[C@H](O)[C@@H]1O,,-2.34% (inactive)
O=C(c1cc(=O)[nH]c2ccc(Br)cc12)N1CCC2(CC1)OCCO2,,-17.8% (inactive)
CCC1(CCSC(=N)N)C(=O)NC(=O)NC1=O,,-21.7% [at 11.4 µM] (inactive)

Structure (SMILES),AC50,"activity, negative = inhibition"
CC(C)c1c(CN(C)[C@@H](C)Cc2ccccc2)n(C)n(-c2ccccc2)c1=O,3.98 µM (active),
COC(=O)[C@H]1C(=O)c2ccccc2O[C@@](C(=O)OC)(c2ccccc2)[C@@H]1c1ccccc1,3.98 µM (active),
COCCn1c(SCc2nc3sc(C(=O)OC)c(C)c3c(=O)[nH]2)nc2ccccc21,3.55 µM (active),
Nc1nc(N)c(N=Nc2ccc([As](=O)(O)O)cc2)c(=O)[nH]1,,8.58% [at 11.4 µM] (inactive)
CC[C@@H](CO)Nc1nc(NCc2ccccc2)c2ncn(C(C)C)c2n1,12.6 µM (active),
O=C(Oc1ccccc1)N1CCC[C@@]2(CCN(C(c3ccccc3)c3ccccc3)C2)C1,10 µM (active),
CN(C)CCCc1c[nH]c2ccccc12,,-0.0212% [at 11.4 µM] (inactive)
O=C1NC(=S)NC(=O)C1=Cc1cccc2cc3ccccc3cc12,,-17.5% [at 11.4 µM] (inactive)
CCOCCN1CCC(OC(C)=O)C(C)C1 (stereo unspecified),,-5.63% (inactive)
C[C@@H]1[C@@H]2Cc3ccc(O)cc3[C@@]1(C)CCN2CC1CC1,,18.4% (inactive)
O=c1c2ccccc2c2ccccc2c(=O)n1-c1cc2c3ccccc3ccc2c2ccccc12,,-20.6% [at 11.4 µM] (inactive)
COc1cc(CNC(=O)CCCC/C=C\C(C)C)ccc1O,3.98 µM (active),
O=C(Cc1ccc(Cl)c(Cl)c1)N1CCCC[C@H]1CN1CCCC1,15.8 µM (active) and 7.94 µM (active),
CC[C@H](CO)NC(=O)[C@@H]1C=C2c3cccc4c3c(cn4C)C[C@@H]2N(C)C1,,inactive
CN(C)C(=O)Oc1cccc([N+](C)(C)C)c1,,-6.77% (inactive)
COc1ccc2[nH]cc(C3=CCNCC3)c2c1,1.26 µM (active),
C[C@]12CCC3c4ccc(OCC(=O)O)cc4CCC3C1CCC2=O (stereo partly specified),,-8.48% [at 11.4 µM] (inactive)
C[C@@]12CC[C@@H]3[C@H](CCC4=CC(=O)CC[C@]43C)[C@@H]1CC[C@@H]2C(=O)COS(=O)(=O)c1ccc(Br)cc1,,20.5% [at 11.4 µM] (inactive)
CNC(=O)Oc1ccc2c(c1)[C@@]1(C)CCN(C)[C@@H]1N2C,,-8.94% (inactive)
CCS(=O)(=O)Nc1cccc(C(=C2CCCCC2)c2cnc[nH]2)c1,0.316 µM (active),
CCCCCCCCCCCCCC(=O)O[C@H]1[C@@H](C)[C@@]2(O)[C@@H](C=C(CO)C[C@]3(O)C(=O)C(C)=C[C@@H]23)C2C(C)(C)[C@]21OC(C)=O (stereo partly specified),25.1 µM (active),
CCCCn1c(N)c(C(=O)NCc2cccs2)c2nc3ccccc3nc21,,-29.4% [at 2.29 µM] (inactive)
